From the supplement of paper PMC12067093, “Discovery and optimisation of a covalent ligand for TRIM25 and its application to targeted protein ubiquitination” (Chemical Science, 2025) come the findings set out here.

Of roughly 21,000 targets only a part is listed; those with the largest changes were picked by preference.
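Further: competitive profiling in live THP-1 cells: cysteine peptides tagged with an iodoacetamide desthiobiotin (IA-DTB) probe, intensity after compound treatment relative to DMSO-treated cells.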

Sequence of UniProt Q15084 (Q15084 whole entry, looked up): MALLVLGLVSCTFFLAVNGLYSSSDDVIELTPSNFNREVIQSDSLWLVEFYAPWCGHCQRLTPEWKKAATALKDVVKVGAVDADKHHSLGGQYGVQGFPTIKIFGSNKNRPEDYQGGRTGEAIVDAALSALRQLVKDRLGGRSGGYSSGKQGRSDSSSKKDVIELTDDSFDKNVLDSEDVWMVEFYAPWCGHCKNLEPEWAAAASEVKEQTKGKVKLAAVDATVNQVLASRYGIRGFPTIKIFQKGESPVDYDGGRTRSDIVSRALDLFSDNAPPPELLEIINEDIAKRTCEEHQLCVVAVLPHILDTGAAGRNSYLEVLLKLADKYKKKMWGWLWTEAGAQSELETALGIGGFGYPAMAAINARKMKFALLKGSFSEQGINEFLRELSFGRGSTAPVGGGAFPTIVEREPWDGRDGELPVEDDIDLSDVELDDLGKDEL
Sequence of UniProt P07737 (P07737 whole entry, looked up): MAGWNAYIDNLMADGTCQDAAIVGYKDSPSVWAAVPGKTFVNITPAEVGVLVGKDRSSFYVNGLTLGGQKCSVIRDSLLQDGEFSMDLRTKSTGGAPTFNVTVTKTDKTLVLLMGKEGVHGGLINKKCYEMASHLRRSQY
Sequence of UniProt Q9NY27 (Q9NY27 whole entry, looked up): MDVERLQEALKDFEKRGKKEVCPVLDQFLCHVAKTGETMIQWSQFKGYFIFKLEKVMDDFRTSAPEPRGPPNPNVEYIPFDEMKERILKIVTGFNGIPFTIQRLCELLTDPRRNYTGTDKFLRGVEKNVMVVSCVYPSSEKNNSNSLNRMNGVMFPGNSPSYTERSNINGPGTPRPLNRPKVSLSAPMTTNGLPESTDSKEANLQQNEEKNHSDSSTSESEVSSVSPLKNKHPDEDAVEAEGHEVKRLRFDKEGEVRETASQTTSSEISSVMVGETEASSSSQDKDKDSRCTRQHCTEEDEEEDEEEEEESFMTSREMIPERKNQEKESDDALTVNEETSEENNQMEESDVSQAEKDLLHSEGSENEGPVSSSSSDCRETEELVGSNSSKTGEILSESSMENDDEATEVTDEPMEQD
Sequence of UniProt P05165 (P05165 whole entry, looked up): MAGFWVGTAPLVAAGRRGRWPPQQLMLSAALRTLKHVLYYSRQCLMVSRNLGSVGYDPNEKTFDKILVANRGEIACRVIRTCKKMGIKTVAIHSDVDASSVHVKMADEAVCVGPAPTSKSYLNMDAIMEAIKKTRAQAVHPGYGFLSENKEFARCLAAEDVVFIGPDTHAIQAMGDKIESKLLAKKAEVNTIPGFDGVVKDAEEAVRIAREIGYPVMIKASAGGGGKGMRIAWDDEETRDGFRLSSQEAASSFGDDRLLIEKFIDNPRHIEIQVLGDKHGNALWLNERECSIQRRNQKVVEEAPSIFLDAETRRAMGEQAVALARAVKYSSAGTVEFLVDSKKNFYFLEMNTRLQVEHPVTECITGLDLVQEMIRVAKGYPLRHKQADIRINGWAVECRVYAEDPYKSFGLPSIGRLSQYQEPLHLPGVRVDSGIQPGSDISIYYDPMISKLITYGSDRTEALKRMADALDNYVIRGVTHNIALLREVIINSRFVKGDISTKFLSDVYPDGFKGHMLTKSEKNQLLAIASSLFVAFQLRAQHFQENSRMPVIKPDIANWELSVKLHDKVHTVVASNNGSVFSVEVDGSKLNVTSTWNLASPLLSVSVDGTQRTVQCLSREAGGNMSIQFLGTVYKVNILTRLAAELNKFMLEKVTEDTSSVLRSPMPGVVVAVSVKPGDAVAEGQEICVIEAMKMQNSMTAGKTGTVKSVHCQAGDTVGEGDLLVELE
Sequence of UniProt Q8WXW3 (Q8WXW3 whole entry, looked up): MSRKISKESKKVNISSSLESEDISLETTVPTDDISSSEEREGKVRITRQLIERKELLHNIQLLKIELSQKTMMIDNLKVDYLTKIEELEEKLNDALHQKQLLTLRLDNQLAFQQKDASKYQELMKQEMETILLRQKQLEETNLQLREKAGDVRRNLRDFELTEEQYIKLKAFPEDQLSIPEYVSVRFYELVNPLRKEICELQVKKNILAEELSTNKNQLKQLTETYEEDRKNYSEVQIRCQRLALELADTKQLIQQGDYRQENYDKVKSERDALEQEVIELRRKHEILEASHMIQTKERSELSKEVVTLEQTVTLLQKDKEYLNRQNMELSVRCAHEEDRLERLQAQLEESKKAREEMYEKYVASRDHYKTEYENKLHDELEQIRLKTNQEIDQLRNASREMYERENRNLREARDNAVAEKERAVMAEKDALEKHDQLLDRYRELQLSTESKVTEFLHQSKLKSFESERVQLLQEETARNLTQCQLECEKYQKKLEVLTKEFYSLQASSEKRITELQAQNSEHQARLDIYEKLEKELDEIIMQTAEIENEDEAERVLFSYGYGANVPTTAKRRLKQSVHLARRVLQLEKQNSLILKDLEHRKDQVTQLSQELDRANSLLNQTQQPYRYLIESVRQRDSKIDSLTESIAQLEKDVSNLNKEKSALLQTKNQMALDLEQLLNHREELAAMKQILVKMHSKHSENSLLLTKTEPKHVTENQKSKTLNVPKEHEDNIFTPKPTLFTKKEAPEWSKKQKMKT
Sequence of UniProt Q9H8W4 (Q9H8W4 whole entry, looked up): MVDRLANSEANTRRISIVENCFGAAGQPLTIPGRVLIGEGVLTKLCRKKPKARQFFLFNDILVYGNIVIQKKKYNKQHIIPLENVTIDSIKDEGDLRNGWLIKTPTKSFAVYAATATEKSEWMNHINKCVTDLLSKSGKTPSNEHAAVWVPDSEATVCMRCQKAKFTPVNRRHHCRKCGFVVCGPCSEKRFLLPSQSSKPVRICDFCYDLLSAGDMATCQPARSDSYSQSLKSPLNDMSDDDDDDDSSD
Sequence of UniProt Q8NHP8 (Q8NHP8 whole entry, looked up): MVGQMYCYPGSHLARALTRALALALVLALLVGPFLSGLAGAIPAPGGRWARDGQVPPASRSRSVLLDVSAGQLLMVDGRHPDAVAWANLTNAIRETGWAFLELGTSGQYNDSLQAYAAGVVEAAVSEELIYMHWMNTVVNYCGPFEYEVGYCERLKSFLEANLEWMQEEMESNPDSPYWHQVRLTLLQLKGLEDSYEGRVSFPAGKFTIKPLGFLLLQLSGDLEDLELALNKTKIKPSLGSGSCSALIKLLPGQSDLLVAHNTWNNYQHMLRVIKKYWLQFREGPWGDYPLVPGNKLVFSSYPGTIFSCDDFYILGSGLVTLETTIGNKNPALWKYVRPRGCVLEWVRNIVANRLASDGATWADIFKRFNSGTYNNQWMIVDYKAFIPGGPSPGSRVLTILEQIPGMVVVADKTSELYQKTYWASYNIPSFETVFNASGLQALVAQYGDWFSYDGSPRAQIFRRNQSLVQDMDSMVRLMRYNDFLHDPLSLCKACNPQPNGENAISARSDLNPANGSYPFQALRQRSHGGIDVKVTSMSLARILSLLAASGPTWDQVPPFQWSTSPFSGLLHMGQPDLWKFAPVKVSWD
Sequence of UniProt Q5JVF3 (Q5JVF3 whole entry, looked up): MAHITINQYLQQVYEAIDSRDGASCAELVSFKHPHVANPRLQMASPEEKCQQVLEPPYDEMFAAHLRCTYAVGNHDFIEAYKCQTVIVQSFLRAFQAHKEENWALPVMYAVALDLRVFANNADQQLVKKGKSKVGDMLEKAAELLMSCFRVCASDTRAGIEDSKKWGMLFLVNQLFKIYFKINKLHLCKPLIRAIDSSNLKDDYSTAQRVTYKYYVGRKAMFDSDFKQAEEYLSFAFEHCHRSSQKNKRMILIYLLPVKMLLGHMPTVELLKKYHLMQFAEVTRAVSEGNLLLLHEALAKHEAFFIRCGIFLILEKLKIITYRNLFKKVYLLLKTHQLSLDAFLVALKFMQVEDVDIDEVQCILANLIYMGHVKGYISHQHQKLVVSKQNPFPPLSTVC
Sequence of UniProt Q8IZL8 (Q8IZL8 whole entry, looked up): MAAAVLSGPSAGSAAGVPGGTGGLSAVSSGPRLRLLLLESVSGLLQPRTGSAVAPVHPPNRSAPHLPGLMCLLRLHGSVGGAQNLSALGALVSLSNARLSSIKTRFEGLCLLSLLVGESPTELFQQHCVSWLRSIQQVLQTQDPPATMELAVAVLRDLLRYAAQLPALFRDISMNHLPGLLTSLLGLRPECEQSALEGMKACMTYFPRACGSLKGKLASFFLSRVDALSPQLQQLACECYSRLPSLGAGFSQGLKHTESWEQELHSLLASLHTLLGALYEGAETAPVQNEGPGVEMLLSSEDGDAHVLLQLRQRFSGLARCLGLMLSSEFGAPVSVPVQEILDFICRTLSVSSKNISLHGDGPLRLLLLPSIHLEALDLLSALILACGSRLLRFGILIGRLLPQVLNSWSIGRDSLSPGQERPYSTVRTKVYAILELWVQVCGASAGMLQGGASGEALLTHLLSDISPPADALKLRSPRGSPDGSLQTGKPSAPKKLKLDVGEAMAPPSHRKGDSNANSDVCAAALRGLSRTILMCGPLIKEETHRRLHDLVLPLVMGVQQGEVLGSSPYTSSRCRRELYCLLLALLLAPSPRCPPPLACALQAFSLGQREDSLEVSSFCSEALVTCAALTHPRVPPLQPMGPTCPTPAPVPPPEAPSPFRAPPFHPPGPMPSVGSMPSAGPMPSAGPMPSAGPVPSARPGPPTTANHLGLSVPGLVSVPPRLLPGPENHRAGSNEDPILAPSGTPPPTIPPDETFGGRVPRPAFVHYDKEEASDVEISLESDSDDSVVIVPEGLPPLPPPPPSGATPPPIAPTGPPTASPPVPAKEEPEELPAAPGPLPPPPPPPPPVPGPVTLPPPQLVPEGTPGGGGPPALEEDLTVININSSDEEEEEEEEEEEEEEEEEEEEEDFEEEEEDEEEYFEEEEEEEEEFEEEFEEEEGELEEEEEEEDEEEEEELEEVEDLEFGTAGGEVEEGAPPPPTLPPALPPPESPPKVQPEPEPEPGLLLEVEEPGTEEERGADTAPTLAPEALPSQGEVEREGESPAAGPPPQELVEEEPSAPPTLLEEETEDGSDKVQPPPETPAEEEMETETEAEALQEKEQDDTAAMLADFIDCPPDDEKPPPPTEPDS

Compound in one assay: Cc1cc(ccc1-c1ccccc1)C(=O)N1CCCN(CC1)C(=O)CCl [compound 10]
Nature of the assay: probe-labelled cysteine peptide fold change vs DMSO (competition) (log2 fold change); higher = less target engagement (more negative = stronger competition). The following applies: 10 µM; THP-1; incubation time: 4 h.
Take “PDIA4_P13667_91+94_DTVLLEFYAPWCGHCK (UniProt P13667)”: the “probe-labelled cysteine peptide fold change” value was -0.227.

On to “PIBF1_Q8WXW3_334_CAHEEDRLER (UniProt Q8WXW3)”, for which the “probe-labelled cysteine peptide fold change” value was 0.47.

As to “PLEKHF2_Q9H8W4_219_ICDFCYDLLSAGDMATCQPAR (UniProt Q9H8W4)”, the “probe-labelled cysteine peptide fold change” value was -0.498.

In the case of “PML_P29590_479+484_CSQTQCPR (UniProt P29590)”, the “probe-labelled cysteine peptide fold change” value was -0.494.

With “PFN1_P07737_128_KCYEMASHLRR (UniProt P07737)”, the “probe-labelled cysteine peptide fold change” value was -0.531.

In the case of “PCID2_Q5JVF3_152_VCASDTR (UniProt Q5JVF3)”, the “probe-labelled cysteine peptide fold change” value was determined as 0.19.

“PLBD2_Q8NHP8_492_YNDFLHDPLSLCK (UniProt Q8NHP8)”: the “probe-labelled cysteine peptide fold change” value worked out at 0.0964.

Regarding “POLR2K_P53803_22_QQPMIYICGECHTENEIK (UniProt P53803)”, the “probe-labelled cysteine peptide fold change” value was -0.0834.

Turning to “PLA2G4C_Q9UP65_351_KTGICASK (UniProt Q9UP65)”, the “probe-labelled cysteine peptide fold change” value was -0.289.

As for “PELP1_Q8IZL8_71_SAPHLPGLMCLLR (UniProt Q8IZL8)”, the “probe-labelled cysteine peptide fold change” value is -1.13.

With “PDIA6_Q15084_291_RTCEEHQLCVVAVLPHILDTGAAGR (UniProt Q15084)”, the “probe-labelled cysteine peptide fold change” value came to 0.0625.

Turning to “PDSS2_Q86YH6_71_CLLSDELSNIAMQVR (UniProt Q86YH6)”, the “probe-labelled cysteine peptide fold change” value is -0.424.

For “PPP4C_P60510_130_QITQVYGFYDECLRK<|>PPP2CB_P62714_133_QITQVYGFYDECLRK<|>PPP2CA_P67775_133_QITQVYGFYDECLRK (UniProt P67775+P62714+P60510)”, the “probe-labelled cysteine peptide fold change” value worked out at 0.0312.

Regarding “PPP4R2_Q9NY27_30_EVCPVLDQFLCHVAK (UniProt Q9NY27)”, the “probe-labelled cysteine peptide fold change” value stood at 0.0564.

For the target “PCCA_P05165_398_INGWAVECR (UniProt P05165)”, the “probe-labelled cysteine peptide fold change” value worked out at 0.181.

The same assay, now with this note: 50 µM; THP-1; incubation time: 4 h.
“PPP6C_O00743_129_QITQVYGFYDECQTK (UniProt O00743)”: the “probe-labelled cysteine peptide fold change” value turned out to be 0.309.

As for “PPP5D1_E7EU14_47_YQECNK<|>PPP5C_P53041_139_YQECNK (UniProt P53041+E7EU14)”, the “probe-labelled cysteine peptide fold change” value is -0.0811.

For “POP1_Q99575_745_RSEVPCAPMPK (UniProt Q99575)”, the “probe-labelled cysteine peptide fold change” value was -0.307.

Regarding “PDIA3_P30101_85+92_VDCTANTNTCNK (UniProt P30101)”, the “probe-labelled cysteine peptide fold change” value is -0.048.

Regarding “PLCG2_P16885_791_SDELSFCR (UniProt P16885)”, the “probe-labelled cysteine peptide fold change” value is -0.0713.

Consider “POLR2A_P24928_451_HMCDGDIVIFNR (UniProt P24928)”, for which the “probe-labelled cysteine peptide fold change” value was -0.107.

With “POFUT1_Q9H488_249_NACAMLK (UniProt Q9H488)”, the “probe-labelled cysteine peptide fold change” value is -0.164.

Take “PML_P29590_140+143_ESADFWCFECEQLLCAK (UniProt P29590)”: the “probe-labelled cysteine peptide fold change” value is -0.116.

As for “PDIA4_P13667_555_DVLIEFYAPWCGHCK<|>PDIA3_P30101_406_DVLIEFYAPWCGHCK (UniProt P30101+P13667)”, the “probe-labelled cysteine peptide fold change” value was -1.09.

Take “PCDH17_O14917_335_DLGPNPIPAHCK (UniProt O14917)”: the “probe-labelled cysteine peptide fold change” value is -0.403.

As for “PECAM1_P16284_109_CTVIVNNK (UniProt P16284)”, the “probe-labelled cysteine peptide fold change” value was found to be 0.348.

In the case of “PATZ1_Q9HBE1_610_KYPCPECGSFFR (UniProt Q9HBE1)”, the “probe-labelled cysteine peptide fold change” value was 0.151.

As to “PM20D2_Q8IYS1_14_MRPGGERPVEGGACNGR (UniProt Q8IYS1)”, the “probe-labelled cysteine peptide fold change” value is -0.608.

For the target “PITPNB_P48739_13_VVLPCSVQEYQVGQLYSVAEASK (UniProt P48739)”, the “probe-labelled cysteine peptide fold change” value turned out to be 0.103.

With “PCBP1_Q15365_158_AITIAGVPQSVTECVK (UniProt Q15365)”, the “probe-labelled cysteine peptide fold change” value is -0.0314.

For “PDIA4_P13667_91+94_DTVLLEFYAPWCGHCK (UniProt P13667)”, the “probe-labelled cysteine peptide fold change” value was -1.17.

Consider “PIBF1_Q8WXW3_334_CAHEEDRLER (UniProt Q8WXW3)”, for which the “probe-labelled cysteine peptide fold change” value is 1.41.

With “PLEKHF2_Q9H8W4_219_ICDFCYDLLSAGDMATCQPAR (UniProt Q9H8W4)”, the “probe-labelled cysteine peptide fold change” value is -0.228.

“PML_P29590_479+484_CSQTQCPR (UniProt P29590)”: the “probe-labelled cysteine peptide fold change” value was -1.17.

Take “PFN1_P07737_128_KCYEMASHLRR (UniProt P07737)”: the “probe-labelled cysteine peptide fold change” value is -0.695.

“PCID2_Q5JVF3_152_VCASDTR (UniProt Q5JVF3)”: the “probe-labelled cysteine peptide fold change” value was 0.0189.

With “PLBD2_Q8NHP8_492_YNDFLHDPLSLCK (UniProt Q8NHP8)”, the “probe-labelled cysteine peptide fold change” value is -0.267.

As to “POLR2K_P53803_22_QQPMIYICGECHTENEIK (UniProt P53803)”, the “probe-labelled cysteine peptide fold change” value is -0.286.

On to “PLA2G4C_Q9UP65_351_KTGICASK (UniProt Q9UP65)”, for which the “probe-labelled cysteine peptide fold change” value was -1.38.

As for “PELP1_Q8IZL8_71_SAPHLPGLMCLLR (UniProt Q8IZL8)”, the “probe-labelled cysteine peptide fold change” value is -0.883.

Consider “PDIA6_Q15084_291_RTCEEHQLCVVAVLPHILDTGAAGR (UniProt Q15084)”, for which the “probe-labelled cysteine peptide fold change” value was -0.132.

As to “PDSS2_Q86YH6_71_CLLSDELSNIAMQVR (UniProt Q86YH6)”, the “probe-labelled cysteine peptide fold change” value was -2.09.

Turning to “PPP4C_P60510_130_QITQVYGFYDECLRK<|>PPP2CB_P62714_133_QITQVYGFYDECLRK<|>PPP2CA_P67775_133_QITQVYGFYDECLRK (UniProt P67775+P62714+P60510)”, the “probe-labelled cysteine peptide fold change” value was -0.109.

Regarding “PPP4R2_Q9NY27_30_EVCPVLDQFLCHVAK (UniProt Q9NY27)”, the “probe-labelled cysteine peptide fold change” value is -0.311.

Turning to “PCCA_P05165_398_INGWAVECR (UniProt P05165)”, the “probe-labelled cysteine peptide fold change” value was 0.357.
